High-throughput results deposited in PubChem BioAssay by National Center for Advancing Translational Sciences (NCATS).
LmPK inhibitor: inhibitors of Leishmania mexicana pyruvate kinase; Q27686; purified LmPK, Kinase-Glo ATP luminescence, 1 h; Potency, µM (doses to about 57.5 µM), for the others: at the top dose activity change, negative = inhibition, actives largely listed as inhibitors; 290,000 tested, 0.37% active; AID 1721; note: potency is the fitted concentration of half-maximal effect; % is set by controls: 0 for no effect and ±100 for the full control effect
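Purified LmPK (0.1 nM) converted ADP (0.1 mM) to ATP with PEP (0.5 mM) in imidazole buffer pH 7.2 with KCl and MgCl2, 1 h at room temperature. ATP was read by Kinase-Glo luminescence; data normalized to uninhibited and no-enzyme controls.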
FBPA Giardia inh: blocks Giardia fructose-bisphosphate aldolase activity; A8B2U2; Potency, µM (series often up to 59.6 µM), without a hit: at the top dose activity, negative = inhibition, actives largely listed as inhibitors; purified Giardia FBPA; 290,000 tested, 0.71% active; note: potency is the fitted concentration of half-maximal effect; % is set by controls: 0 for no effect and ±100 for the full control effect; nearly all actives have a fitted effect of over 55% in size
Target sequence (A8B2U2 whole entry, looked up): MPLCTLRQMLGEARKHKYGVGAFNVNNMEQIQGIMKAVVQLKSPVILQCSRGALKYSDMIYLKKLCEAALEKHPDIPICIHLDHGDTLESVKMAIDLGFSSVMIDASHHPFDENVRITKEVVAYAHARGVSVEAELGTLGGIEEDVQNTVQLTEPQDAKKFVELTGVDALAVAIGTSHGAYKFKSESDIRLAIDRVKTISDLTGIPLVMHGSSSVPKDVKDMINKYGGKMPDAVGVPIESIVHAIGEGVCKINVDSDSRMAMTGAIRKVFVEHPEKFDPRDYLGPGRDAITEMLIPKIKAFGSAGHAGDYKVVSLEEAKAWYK
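Giardia FBPA (40 nM reagent) was preincubated 10 min at RT with compound (up to 57.5 uM final), then substrate plus GAPDH/TPI/NAD/arsenate coupling system with diaphorase/resazurin was added; resorufin fluorescence (525/598 nm) was read after 20 min.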
Shiga toxin inh: blocks Shiga toxin action in Vero cells; Vero cells, Shiga toxin protein synthesis inhibition reporter; inhibition, % at 38.7 µM; 290,000 tested, 9.2% active; AID 2315; in the data active = inhibition mostly above about 28%, no sharp cut-off; inactive = mostly below about 43%; note: 0% is about no effect
RE007 growth inh: less growth of the S. pombe RE007 Vpr strain; S. pombe RE007 Vpr strain, BacTiter-Glo ATP luminescence, 24 h; Potency, µM (titrated, usually from 92.2 µM), for inactives: at the highest dose activity change, negative = less growth, hits mostly inhibitors; 360,000 tested, 0.21% active; active = well fitted falling curve with a large enough effect; inconclusive = small, poorly fitted or top-dose-only effect; inactive = no such curve, though single readings can be large or run the other way; note: potency is the fitted concentration of half-maximal effect; % is set by controls: 0 for no effect and ±100 for the full control effect; nearly all actives have a fitted effect of over 50% in size
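Fission yeast RE007 carrying one integrated HIV-1 vpr copy, seeded at OD 0.01 in PMG+AL medium with 23 nL pinned compound. Grown 24 h at 30 degrees; viability read by BacTiter-Glo luminescence after 5 min.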
TbPYK inhibitor: blocks Trypanosoma brucei pyruvate kinase; TbPYK enzyme, Kinase-Glo Plus ATP luminescence, 45 min; AID 624173; Potency, µM (highest dose often 76.8 µM), without a hit: top-dose activity, negative = inhibition, actives largely listed as inhibitors; Q57TT1; 410,000 tested, 0.12% active; note: potency is the fitted concentration of half-maximal effect; % is set by controls: 0 for no effect and ±100 for the full control effect; nearly all actives have a fitted effect of over 50% in size
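Glycolytic pyruvate kinase of T. brucei was incubated with substrate, test compound and 130 uM ADP for 45 minutes at room temperature. Luminescent Kinase-Glo Plus signal was measured after 10 minutes.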
CHX counter: counter-screen hit for Shiga toxin inhibitors, cycloheximide | 300,000 tested, 12% active | max response, % | cell reporter, cycloheximide protein synthesis inhibition counterscreen | AID 2314; in the data active = max response mostly above about 13%, no sharp cut-off; inactive = mostly below about 14%; note: read at 38.3 µM for the half of the compounds with a filed dose; 0% is about no effect
Numbers without * were called inactive; ? = inconclusive; · = no result shown; + = active, no number; [ ] = remark or other dose. This is one part of a sample in which hits are shown more often than they occur. Unless noted, calls come from the whole dose curve; as a rule, active = well fitted curve in the direction sought with a large enough effect; inconclusive = small, poorly fitted or top-dose-only effect, or another doubt; inactive = no such curve, though single readings can be large; an effect the other way counts as inactive or inconclusive.

SMILES | LmPK inhibitor | FBPA Giardia inh | Shiga toxin inh | RE007 growth inh | TbPYK inhibitor | CHX counter
O=[N+]([O-])c1ccccc1CN1CC=C(c2ccc(F)cc2)CC1 | -1.7% | ? | 22.8* | -14.2% | -4.0% | 17.1*
Cc1cccc(C(=O)Nc2cccc(OC(=O)c3cccc(C)c3)c2)c1 | -2.9% | 1.2% | 86.7 | 0.7% | 8.6% | 34.1*
COc1ccc(CCNC(=O)c2cc(=O)[nH]c3ccc(S(=O)(=O)N4CCCCC4C)cc23)cc1OC (configuration not stated) | · | · | · | · | 2.9% | ·
CCCCS(=O)(=O)Nc1ccc(C)cn1 | -1.3% | 7.92µM* | 18.0 | -6.1% | -29.7% | -3.3
CCOc1ccc(C(=O)CSc2nnc(N)s2)cc1 | -9.2% | -9.9% | 73.0* | -4.9% | -9.3% | 29.6
CN(C)c1ccc(NC(=O)c2ccc(Cn3cc([N+](=O)[O-])cn3)cc2)cc1 | -2.9% | -21.7% | 108.1* | 5.0% | -22.2% | 50.3*
CN1CCN(CCOc2ccc(Cc3ccccc3)cc2)CC1 | -0.1% | ? | -4.0 | -4.1% | -1.6% | 8.7
Cc1cccc(-c2nn3c(=O)cc(CN4CCN(C(=O)/C=C/c5ccccc5)CC4)nc3s2)c1 | · | · | · | · | -0.5% | ·
CCCCNc1c(-c2cccnc2)nc2nc(C)cc(C)n12 | · | · | · | -24.4% | -0.1% | ·
O=C(CN1C(=O)CC(c2ccccc2)Sc2ccccc21)Nc1cccc(Cl)c1 (configuration not stated) | · | · | · | · | -2.2% | ·
Cc1ccn2c(CNCC3OCCc4ccccc43)c(C(=O)N3CCCCCC3)nc2c1 (configuration not stated) | 2.7% | 1.5% | 2.4 | -13.3% | 5.9% | -0.9
CCOc1ccc(N2CC(NC(=O)C(=O)c3c[nH]c4ccccc34)CC2=O)cc1 (configuration not stated) | · | · | · | · | 4.8% | ·
O=C(Nc1ccccn1)c1sc2cc([N+](=O)[O-])ccc2c1Cl | -9.2% | 1.6% | 59.1* | -16.5% | ? | 20.9*
CCOCCCN(C(=O)c1snc(C(N)=O)c1N)C(C(=O)NC1CCCC1)c1ccc(OC)cc1 (configuration not stated) | 2.9% | 14.2% | -2.7 | 0.4% | -5.6% | 0.8
COc1cccc(NC(=O)N2CCN(c3cccc(C)c3)C(C)C2)c1 (configuration not stated) | 4.0% | -4.3% | 50.3* | -4.3% | 4.4% | 33.6*
COc1c(-c2ccc(O)c(O)c2)oc2cc(O)cc(O)c2c1=O | -1.9% | -22.9% | 12.6 | -10.9% | -10.8% | +
COc1ccc(C(C(=O)NC(C)(C)C)N(CCc2ccccc2)C(=O)CCC(=O)Nc2cc(C)on2)cc1 (configuration not stated) | 2.8% | -0.5% | 30.7* | 7.7% | 3.0% | 22.2*
CO[C@@H]1COC(=O)C/C=C\[C@H](C)[C@H](OC)COC(=O)[C@H](C)NC(=O)C/C=C\[C@H]1C | · | 1.2%[12.9 µM] | · | · | · | ·
O=S(=O)(Nc1ccc(-c2nc3cccnc3s2)cc1)c1cccs1 | -2.3% | -0.8% | 36.0 | 0.4% | -9.6% | 28.1*
Cc1nnc(NC(=O)CSc2ccccc2N)s1 | -0.5% | ? | 38.5 | 3.9% | -9.0% | 25.9*
O=C(COC(=O)CNS(=O)(=O)c1ccc(F)c(F)c1F)NCCc1ccccc1 | -7.1% | · | 49.0* | -11.8% | -0.2% | 45.5*
Cc1ccc(S(=O)(=O)N(CC(=O)NCCSc2ccccn2)c2ccccc2F)cc1 | -0.2% | 5.6% | -4.2 | -7.3% | 0.1% | -5.6
Cc1cc(C)n2nc(SCCOc3ccccc3)nc2n1 | 4.3% | 3.2% | 74.8 | 16.3% | -20.1% | 11.1*
CC(=O)Nc1ccc(NC(=O)CSc2nccn2C)cc1 | · | · | · | · | 1.9% | ·
CCc1ccc(NC(=O)c2ccc3c(c2)N(Cc2ccc(C)cc2)CCS3)cc1 | · | · | · | · | 0.2% | ·
SMILES | LmPK inhibitor | FBPA Giardia inh | Shiga toxin inh | RE007 growth inh | TbPYK inhibitor | CHX counter
CCOC(=O)Nc1ccc(Cc2ccncc2)cc1 | -4.7% | 0.9% | 29.4 | -6.0% | 0.5% | 25.6*
C/C(=N\NC(=O)c1ccccc1O)c1c(O)n(C2CCCCC2)c(=O)[nH]c1=O | -3.6% | · | 41.2* | 24.6% | -6.7% | 23.4*
Cc1c(OC(=O)N(C)C)ccc2c1O/C(=C\c1ccco1)C2=O | 1.9% | 7.2% | 90.8* | 6.2% | -18.9% | 47.4*
CC(C)C[C@H](NC(=O)[C@H](Cc1cnc[nH]1)NC(=O)[C@@H](N)Cc1cnc[nH]1)C(=O)NCC(=O)NCC(=O)N[C@@H](C)C(=O)N[C@@H](CCCCN)C(=O)N[C@@H](CCC(N)=O)C(=O)N[C@@H](C)C(=O)NCC(=O)N[C@@H](CC(=O)O)C(=O)N[C@H](C(=O)O)C(C)C | · | -19.1% | -16.7 | · | · | -1.8
Cc1cccc(NC(=O)CSc2nnc(NC(=O)CN3CCCCC3)s2)c1 | -2.4% | 1.7% | 12.6 | · | · | 1.0
C[C@@H]1CN([C@H](C)CO)C(=O)CCCn2cc(nn2)CO[C@H]1CN(C)C(=O)c1ccc2ccn(C)c2c1 | · | · | · | 9.0% | -4.4% | ·
Cc1cccc(CSc2nnc(-c3ccccn3)n2N)c1 | 3.8% | 16.7% | 35.7 | 10.1% | -2.2% | 17.7*
